Screens as filed in PubChem.
Sampled rows, rich in hits. Any-hit rate of the full collection: about 12%.
WT yeast gro inh – growth inhibition of WT yeast, mitochondrial fusion screen; mitochondrial fusion phenotypic screen, WT strain; inhibition, % at 10 µM; 190,000 compounds, 2.1% hits; AID 1362; in the data active = inhibition above about 58%; tested in S. cerevisiae
CHOP inh – CHOP inhibition in unfolded protein response; CHO-K1 CHOP-promoter luciferase, tunicamycin-induced, 15-18 h; inhibition, % at 10 µM; 220,000 compounds, 3.8% hits;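 active = compounds that reduced the stress-induced luciferase reporter signal by more than about 70% of percent inhibition, limit read from the data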
Arbovirus inh – antivirals against arbovirus infection | arbovirus infection cell-based antiviral screen | inhibition, % at 10 µM | 200,000 compounds, 0.37% hits; in the data active = inhibition above about 30%
L major viab – Leishmania major promastigote growth inhibition; Leishmania major promastigotes, resazurin fluorescence viability; inhibition, % at 10 µM; 200,000 compounds, 9% hits; AID 1063; in the data active = inhibition above about 50%;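 also: promastigotes grown with compound for 44 hours at 28 °C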
Of the large screens only hits and unclear results are named; the others gave an inactive call; ! = a repeat was not active.

Cc1ccccc1-c1nc(CN2CCC(C(=O)O)CC2)c(C)o1	none
CN(C)CCNc1oc(COc2ccc(-c3ccccc3)cc2)nc1C#N	L major viab 66
O=C(C1CCN(Cc2ccc(OCc3ccccc3)cc2)CC1)N1CCCC1	none
COc1cccc(NC(=O)NCc2c(-c3ccccc3)noc2C)c1	none (no result: WT yeast gro inh, Arbovirus inh, L major viab)
Cc1ccccc1NC(=O)CCC(=O)N/N=C/c1ccc(F)cc1	none
O=S(=O)(Nc1ccc2c(c1)nc1n2CCN(Cc2ccccc2)C1)c1ccccc1	L major viab 98
COc1cc(/C=N/NC(=O)C(Cc2c[nH]c3ccccc23)NC(=O)OCC(C)C)cc([N+](=O)[O-])c1O (stereo not drawn)	none
O=C(CN1CCOc2ccccc21)NC1CCN(Cc2ccccc2)CC1	L major viab 77.8
O=C(CCCOc1ccc(Cl)cc1Cl)N1CCCc2ccccc21	WT yeast gro inh 75
Cc1cc2c(cc1C)CSC(c1ccc(O)cc1)SC2	CHOP inh 90
COc1cccc(Nc2nc(-c3cccs3)nc3ccccc23)c1	WT yeast gro inh 66, L major viab 99
Cn1c(CNC(=O)c2ccccc2F)nnc1SCCOc1ccccc1	none
CC(=O)c1cccc(NS(=O)(=O)c2ccc(N/C=C\C(=O)c3ccc(F)cc3)cc2)c1	CHOP inh 84
CCOC(=O)C1CCN(c2c(C(=O)c3ccccc3)cnc3ccc(CC)cc23)CC1	WT yeast gro inh 76, L major viab 55
CC(C)CNC(=O)c1cccc(NC(=O)CCc2ccccc2)c1	none
S=C(NCCc1ccccc1)Nc1c(Cl)cccc1Cl	none (no result: WT yeast gro inh, Arbovirus inh, L major viab)
CC(C)(C)c1ccc(-c2nc(N)nc(N)n2)cc1	none (no result: WT yeast gro inh, Arbovirus inh, L major viab)
CC1=C(C(=O)OCc2ccccc2)C(c2cccnc2)c2c(n(C)c(=O)n(C)c2=O)N1 (stereo not drawn)	CHOP inh 85, L major viab 75
CC(SCc1ccccc1)C(=O)Nc1ccccc1-c1ccccc1 (stereo not drawn)	L major viab 57
Cc1ccc(Nc2nc(-c3cccnc3)nc3ccccc23)cc1	none (no result: WT yeast gro inh, Arbovirus inh, L major viab)
Brc1ccc(CSc2nccn2-c2ccccc2)cc1	CHOP inh 76
Cc1cccc(OCCSc2nc3ncnc(N)c3[nH]2)c1	none
CO/N=C/c1ccc(OC)c(Oc2nc(OC)cc(OC)n2)c1	none
CSc1ccccc1NC(=O)COc1ccc(Cl)cc1Cl	none
C=C(C)CNC(=S)N1CCNC(=O)C1CC(=O)OC (stereo not drawn)	L major viab 78
O=C(NCc1ccccc1)c1cccc(COc2ccc(Cl)cc2)c1	none
CC1CCCC(C)N1CC(O)COc1ccc(Cl)cc1 (stereo not drawn)	none
Cc1ccc(-n2nc(C)c(NC(=O)CCl)c2C)cc1	Arbovirus inh 35
O=C(CC(C(=O)O)P(=O)(c1ccccc1)c1ccccc1)c1ccccc1 (stereo not drawn)	none
CCN(CC)C(c1ccc(F)cc1)c1nnnn1C1CCCCC1 (stereo not drawn)	none
NNC(=O)CNc1cccc(Cl)c1	none
CN(C)S(=O)(=O)c1cccc(NC(=O)COC(=O)c2ccc3c(c2)OCO3)c1	none
Cc1nc2nc(C)c(CCC(=O)NC(C)c3ccc4c(c3)OCCO4)c(C)n2n1 (stereo not drawn)	none
COc1ccc(OC)c(/C=C/C(=O)N2CCCc3ccccc32)c1	none
CC(C(=O)Nc1ccccc1)N(c1cccc(Cl)c1)S(C)(=O)=O (stereo not drawn)	none
O=C(O)c1ccc(OCC(O)Cn2c3ccccc3c3ccccc32)cc1 (stereo not drawn)	none (no result: WT yeast gro inh, Arbovirus inh, L major viab)
O=C(NCc1cccs1)C1CCCN1C(=O)Nc1ccc(F)cc1 (stereo not drawn)	none (no result: WT yeast gro inh, Arbovirus inh, L major viab)
CN1CCN(CC(O)COc2ccc(Cl)cc2)CC1 (stereo not drawn)	L major viab 86
CCCCCCc1nc2ccccc2c(=O)n1NC(=O)c1c(O)c2c(n(CC(C)C)c1=O)CCCC2	L major viab 54
CCN(CC(=O)NCc1cccs1)C(=O)CCc1c[nH]c2ccccc12	none
O=C(CCc1nc2ccccc2c(=O)[nH]1)OCc1ccc(-c2ccccc2)cc1	L major viab 93
Cc1sc2nc(-c3ccccc3)[nH]c(=O)c2c1-c1ccccc1	none
Cc1ccc([N+](=O)[O-])cc1S(=O)(=O)Nc1ccc(N2CCOCC2)cc1	none
C/C(=N\NC(=O)CCc1ccc(S(=O)(=O)N2CCOCC2)cc1)c1ccccc1Cl	none
O=C(CCN1C(=O)/C(=C/c2cccs2)SC1=S)NC1=NCCS1	WT yeast gro inh 72
O=C(Nc1ccc2c(c1)OCCO2)c1cc2sccc2n1Cc1ccc(F)cc1	L major viab 97
CC(=O)NCCCNS(=O)(=O)c1ccc(C)cc1	none
O=C(CN1C(=O)CCC1=O)NNc1ccc2ccccc2c1	WT yeast gro inh 70.6, L major viab 95.6
